Results on 28 compounds are retold here after PubChem BioAssay (NCATS).

A short description of test [1]: qHTS for Inhibitors of the Aldehyde Dehydrogenase Family (ALDH1A2, ALDH1A3, ALDH2, ALDH3A1) (AID 2061307). Further: nearly all actives have a fitted effect of over 50% in size. On Potency: test system not described further here; potency means the concentration at half of the fitted maximal effect.
The target of test [2] is Aldehyde dehydrogenase, mitochondrial (Homo sapiens) (UniProt P05091). As to the kind of experiment: qHTS for Inhibitors of the Aldehyde Dehydrogenase Family (ALDH2) Primary screen (AID 2061308; further: nearly all actives have a fitted effect of over 55% in size). (In general: In qHTS, concentration-response curves come from the screen itself.)
The target in test [3] is Retinaldehyde dehydrogenase 3 (Homo sapiens) (UniProt P47895). As to the kind of experiment: qHTS for Inhibitors of the Aldehyde Dehydrogenase Family (ALDH1A3) Confirmatory screens (AID 2061311). Further: nearly all actives have a fitted effect of over 60% in size. Further: potency means the concentration at half of the fitted maximal effect.
Test [4] addresses Retinal dehydrogenase 2 (Homo sapiens) (UniProt O94788). The test can be described thus: qHTS for Inhibitors of the Aldehyde Dehydrogenase Family (ALDH1A2) Confirmation screens (AID 2061314). Further: nearly all actives have a fitted effect of over 65% in size. Further: potency means the concentration at half of the fitted maximal effect.
Test [5] has as its target Retinaldehyde dehydrogenase 3 (Homo sapiens) (UniProt P47895). The test can be described thus: qHTS for Inhibitors of the Aldehyde Dehydrogenase Family (ALDH1A3) Primary screen (AID 2061315). Further: potency means the concentration at half of the fitted maximal effect.
Test [6] deals with Aldehyde dehydrogenase 1A1 (Homo sapiens) (UniProt P00352). As to the kind of experiment: qHTS for Inhibitors of the Aldehyde Dehydrogenase Family (ALDH1A1) Confirmatory screens (AID 2061316). Further: potency means the concentration at half of the fitted maximal effect; nearly all actives have a fitted effect of over 65% in size.

SMILES strings stand for the structures. Records with an inconclusive call do not appear. Active and inactive are the calls of the source. The call rests on the fitted dose curve; in most records, active means well fitted curve in the direction sought with a large enough effect; inconclusive means small, poorly fitted or top-dose-only effect, or another doubt; inactive means no such curve, though single readings can be large; an effect the other way counts as inactive or inconclusive.

For `COc1cccc(C2c3c(ncn(-c4ccccc4)c3=N)Oc3ccc4ccccc4c32)c1` (centres undefined), the Potency result in test [1], in test [2] and in test [5] was “inactive” throughout. In addition, the Potency in test [3] was 11.3 µM (active); in test [4] it was 12.7 µM (active).

As to `COc1cccc(C2c3c(ncn(-c4ccccc4-c4ccccc4)c3=N)Oc3ccc4ccccc4c32)c1` (centres undefined), the values for the Potency in test [1], in test [3] and in test [4] were 8.91 µM (active), 15.8 µM (active) and 7.98 µM (active), respectively. The Potency result in test [2] and in test [5] was “inactive” in each case.

On to `c1cc2c(cc1CNc1ccc(N3CCCCC3)cc1)OCO2`, for which the Potency in test [1] and in test [3] was 12.7 µM (active) in each case. Moreover, in test [2], the Potency entry was “inactive”.

Regarding `O=C(O)c1ccc(O)c2ncc(N3CC(N4CCOCC4)C3)cc12`, the Potency entry in test [1], in test [2] and in test [5] was “inactive” each time. The Potency is 12.7 µM (active) in test [3] and 15.9 µM (active) in test [4].

With `COc1ccc2nc(-c3ccc(F)cc3)sc2c1`, the Potency in test [1] was 5.38 µM (active). For the same compound, the Potency result in test [2] was “inactive”.

For the compound `COc1ccc(-n2nnc(-c3nc(-c4cccs4)no3)c2N)cc1OC`, the Potency entry in test [1] is “inactive”.

Consider `O=C(O)c1ccc(-n2[nH]c(-c3ccccc3)cc2=O)cc1`, for which the Potency in test [1] is 8.91 µM (active).

As to `CC(C)CCn1c(O)c(N=NC(=O)c2cccnc2)c2ccccc21`, the Potency result in test [1] was “inactive”.

With `O=C(O)c1ccc(-c2noc(-c3cccc(F)c3)n2)cc1`, in test [1], the Potency is 1.52 µM (active). Besides, the Potency result in test [2] was “inactive”.

Consider `O=C1CC(c2c(F)cccc2F)c2sc(N3CCOCC3)nc2N1` (centres undefined), for which the Potency in test [1] is 11.3 µM (active).

As for `NC(=O)C1CCN(c2ncc(-c3ccc4c(c3)OC(F)(F)O4)s2)CC1`, the Potency in test [1] is 10.1 µM (active). Also, the Potency result in test [2], in test [3], in test [4] and in test [5] was “inactive” each time.

For the compound `c1cc2c(cc1CNc1ccc(N3CCOCC3)cc1)OCO2`, the Potency in test [1] was 11.3 µM (active); in test [3], 6.34 µM (active). Also, in test [2], the Potency entry was “inactive”.

As to `Cc1ccc2nc3sc(C(=O)NCCCN(C)C)cc3cc2c1`, the Potency in test [1] was 12.1 µM (active); in test [3] it was 21.5 µM (active). Also, the Potency result in test [2] is “inactive”.

Regarding `O=C(c1ccco1)N1CCN(c2nc(-c3ccc(Br)cc3)cs2)CC1`, the Potency is 3.98 µM (active) in test [1] and 15.8 µM (active) in test [3]. The Potency result in test [2], in test [4] and in test [5] was “inactive” each time.

In the case of `N#Cc1cccc(C#N)c1-c1nc2c3ccccc3c3cc(Cl)ccc3c2[nH]1`, the Potency entry in test [1], in test [2] and in test [4] was “inactive” throughout. In addition, the Potency in test [3] was 5.65 µM (active); in test [5], 25.1 µM (active).

With `COc1ccc(C2Nc3ccccc3C(=O)N2Cc2ccccc2)cc1COc1ccc(C#N)cc1` (centres undefined), the results for the Potency in test [1], in test [3] and in test [4] were 1.01 µM (active), 12.6 µM (active) and 0.896 µM (active), respectively. The Potency result in test [2] and in test [5] was “inactive” throughout.

Regarding `CCOC(=O)C1CCN(C(=O)C(C)(C)NC(=O)Nc2ccc(N)cc2)CC1`, the Potency entry in test [1] and in test [2] was “inactive” in each case.

Consider `COc1cccc(-c2nc(-c3ccc(C(=O)O)cc3)no2)c1`, for which the Potency in test [1] was 1.2 µM (active); in test [3], 0.504 µM (active). In addition, the Potency entry in test [2] and in test [4] was “inactive” each time.

Consider `Cc1ccc(-c2ocnc2C(=O)N(C)Cc2cccc(C(N)=O)c2)cc1`, for which the Potency result in test [1] was “inactive”.

`Cc1oc(-c2ccc(C(F)(F)F)cc2)nc1COc1cccc2cc(NS(=O)(=O)C(F)(F)F)ccc12`: the Potency in test [1] is 12.7 µM (active).

Take `Oc1ccccc1C1Nc2cccc3cccc(c23)N1`: the Potency result in test [1] and in test [2] was “inactive” throughout. The Potency in test [3] was 12.7 µM (active).

`COc1ccc(-n2nc(C(=O)Nc3ccc(Cl)cn3)c3c4ccccc4n(C)c3c2=O)cc1`: the Potency entry in test [1] was “inactive”.

In the case of `CC(C)(C)CNc1ncnc2ccc(-c3ccc4c(c3)OCO4)cc12`, in test [1], the Potency entry is “inactive”.

Consider `Oc1ccc(COc2cccc3ccccc23)c2cccnc12`, for which the Potency result in test [1] and in test [2] was “inactive” each time. For the same compound, the Potency in test [3] is 10.1 µM (active).

Regarding `NC(=O)Cc1ccc(Nc2ncnc3c2cnn3-c2ccccc2)cc1`, in test [1], the Potency result is “inactive”.

As to `Cc1[nH]cnc1C[C@H]1CCc2c(C)c3ccccc3n2C1=O`, the Potency is 8.96 µM (active) in test [1], 3.18 µM (active) in test [3] and 11.3 µM (active) in test [4]. The Potency entry in test [2] and in test [5] was “inactive” each time.

With `Cc1cnc(-c2ccccc2CO)nc1NCC1CCN(c2cccnc2)CC1`, the Potency entry in test [1], in test [2], in test [3] and in test [5] was “inactive” each time. Further, the Potency in test [4] was 11.3 µM (active).

As for `NC(=O)C1CCN(c2ncc(-c3ccc4c(c3)OCO4)s2)CC1`, the Potency in test [1] was 5.04 µM (active); in test [3] it was 17.8 µM (active); in test [6], 12.7 µM (active). In addition, the Potency entry in test [2] and in test [4] was “inactive” throughout.
